Inconclusive results are not listed. A call without a number means that no potency is given here. Active and inactive are the calls of the source. Calls follow the shape of the full dose curve.
Assay: qHTS assay for small molecule disruptors of the mitochondrial membrane potential - cell viability (AID 720634);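 also: human HepG2 liver cancer cells; nearly all actives have a fitted effect of over 20% in size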
Details: HepG2 viability, ATP luminescence (CellTiter-Glo), 1 h; series mostly up to 83.2 µM
From the text: U.S. Tox21 Program National Center for Advancing Translational Sciences [NCATS] NIH Chemical Genomics Center [NCGC] U.S. Environmental Protection Agency [EPA] National Institutes of Environmental Health Sciences [NIEHS] National Toxicology Program [NTP] U.S. Food and Drug Administration [FDA] Tox21 Assay Overview: Mitochondrial membrane potential (MMP), one of the parameters for mitochondrial function, is generated by mitochondrial electron transport chain that creates an electrochemical gradient by a series of redox reactions. This gradient drives the synthesis of ATP, a crucial molecule for various cellular processes. Measuring MMP in living cells is commonly used to assess the effect of chemicals on mitochondrial function; decreases in MMP can be detected using lipophilic cationic fluorescent dyes. […] The dye accumulates in the mitochondria of healthy cells as aggregates, with red fluorescence. The mitochondrial potential decreases and the dye could not accumulate in the mitochondria and remains in the cytoplasm in monomers, with green fluorescence. In addition to the mitochondrial potential assay, these cells were also used to test the cytotoxicity by determining the cell viability in the culture based on the quantitation of ATP present. The cytotoxicity was measured in the same assay well of MMP assay.
Tox21 Assay Protocol Summary: 2,000 HepG2 cells in 5 uL/well were dispensed into black, clear-bottom 1536-well plates using a Multidrop Combi (Thermo Scientific) dispenser. The assay plates were incubated for an overnight at 37 C to allow cells to attach to the wells, followed by the transfer of 23 nL compound or DMSO vehicle by a pin tool (Kalypsys). The plates were incubated for 1 hr at 37 C and 5% CO2, followed by the addition of 5 uL of 2X m-MPI dye into each well using Flying Reagent Dispenser (Aurora Discovery) and then CellTiter-Glo reagent was added at 4 uL/well and incubated 30 min at room temperature. Then luminescence intensity was quantified on a ViewLux CCD-based plate reader.

Structure (SMILES)	Potency
CC1(C)S[C@@H]2[C@H](NC(=O)[C@@H](NC(=O)N3CCNC3=O)c3ccccc3)C(=O)N2[C@H]1C(=O)O	inactive
COc1cccc(-c2ccc(/C=C\CN3CCCCCC3)cc2Cl)c1	inactive
CC(=O)Nc1ccc(OC(C)=O)cc1	inactive
N=C(N)n1cccn1	inactive
CNC(=O)C[C@@H](N)C(=O)N[C@@H](C(=O)N[C@@H]1C(=O)N2[C@@H]1SC(C)(C)[C@@H]2C(=O)O)c1ccc(O)cc1	inactive
C[C@@H]1O[C@@H](OC[C@H]2O[C@@H](Oc3c(-c4ccc(OCCO)c(OCCO)c4)oc4cc(OCCO)cc(O)c4c3=O)[C@H](O)[C@@H](O)[C@@H]2O)[C@H](O)[C@H](O)[C@H]1O	inactive
CC[N+](CC)(CC)CCC(O)(c1ccccc1)C1CCCCC1 (stereo not given)	inactive
FC(F)(F)COCC(F)(F)F	inactive
CC(=O)NC[C@H]1CN(c2ccc(N3CCOCC3)c(F)c2)C(=O)O1	inactive
CCCCC/C=C\C=C\C(=O)OCC	inactive
CCC1OC(=O)C[C@@H](O)[C@H](C)[C@@H](O[C@@H]2O[C@H](C)C[C@H](N(C)C)[C@H]2O)[C@@H](CC=O)C[C@@H](C)C(=O)/C=C/[C@]2(C)OC2C1C (stereo not given in full)	inactive
CCOC(=O)Cc1ccc(-c2ccccc2)cc1	inactive
C=C1[C@@H]2CC[C@@H](C2)C1(C)C	inactive
C[C@]12O[C@H](C[C@]1(O)CO)n1c3ccccc3c3c4c(c5c6ccccc6n2c5c31)CNC4=O	inactive
CCCCCCCC/C=C\CCCCCCCC(=O)N(CCO)CCO	inactive
Cc1ccc(Cl)c(N)c1Cl	inactive
CO/N=C(\C(=O)N[C@@H]1C(=O)N2C(C(=O)O)=C(COC(C)=O)CS[C@H]12)c1csc(N)n1 (stereo in doubt)	inactive
Cc1cn([C@H]2C[C@H](O)[C@@H](CO)O2)c(=O)[nH]c1=O	inactive
CC(C)COC(=O)OCN1C(=O)CN(CCN2CC(=O)N(COC(=O)OCC(C)C)C(=O)C2)CC1=O	inactive
CO/N=C(\C(=O)N[C@@H]1C(=O)N2C(C(=O)O)=C(CSc3cnns3)CS[C@H]12)c1csc(N)n1	inactive

Structure (SMILES)	Potency
CC12CCC(C1)C(C)(C)C2=O (stereo not given)	inactive
OCCCNc1ccccc1	inactive
N[C@@H](Cc1cnc[nH]1)C(=O)O	inactive
NCC(O)CC(=O)O (stereo not given)	inactive
CSCC[C@H](NC(=O)[C@H](Cc1ccc(OS(=O)(=O)O)cc1)NC(=O)[C@@H](N)CC(=O)O)C(=O)NCC(=O)N[C@@H](Cc1c[nH]c2ccccc12)C(=O)N[C@@H](CCSC)C(=O)N[C@@H](CC(=O)O)C(=O)N[C@@H](Cc1ccccc1)C(N)=O	inactive
CNCC(=O)N[C@@H](CCCN=C(N)N)C(=O)N[C@H](C(=O)N[C@@H](Cc1ccc(O)cc1)C(=O)N[C@H](C(=O)N[C@@H](Cc1cnc[nH]1)C(=O)N1CCC[C@H]1C(=O)N[C@@H](C)C(=O)O)C(C)C)C(C)C	inactive
CC[C@@H](C)[C@H](N)C(=O)O	inactive
COc1c(Br)cc(Br)c(C)c1Br	inactive
COc1cc([C@@H]2c3cc4c(cc3[C@@H](O[C@@H]3O[C@@H]5CO[C@@H](C)O[C@H]5[C@H](O)[C@H]3O)[C@H]3COC(=O)[C@H]23)OCO4)cc(OC)c1O	inactive
NC(=O)C1c2ccccc2CCc2ccccc21	inactive
CC[C@@]1([C@@H]2O[C@@H]([C@H]3O[C@@](O)(CO)[C@H](C)C[C@@H]3C)C[C@@H]2C)CC[C@H]([C@]2(C)CC[C@]3(C[C@H](O)[C@@H](C)[C@@H]([C@@H](C)[C@@H](OC)[C@H](C)C(=O)O)O3)O2)O1 (stereo in doubt)	inactive
COC1[C@@H](O[C@@H]2O[C@H](C)[C@@H](O[C@H]3C[C@@](C)(O)[C@H](OC(=O)CC(C)C)[C@H](C)O3)[C@H](N(C)C)[C@H]2O)[C@@H](CC=O)C[C@@H](C)[C@@H](O)/C=C/C=C/C[C@@H](C)OC(=O)C[C@H]1OC(C)=O (stereo not given in full)	inactive
CC1(C)CCC(NC(=O)[C@@H](N)CCC(=O)O)CC1	inactive
NC(=O)c1cc[n+](CC2=C(C(=O)O)N3C(=O)[C@@H](NC(=O)C(c4ccccc4)S(=O)(=O)[O-])[C@H]3SC2)cc1 (stereo not given in full)	inactive
CC12CCC(C[N+](C)(CCC[N+](C)(C)C)C1)C2(C)C (stereo not given)	inactive
S=C1NC=NC2N=CNC12 (stereo not given)	inactive
C=CC[N@@+]12CC[C@@]34c5ccccc5N5/C=C6/[C@H]7C[C@H]8[C@@]9(CC[N@@+]8(CC=C)C/C7=C/CO)c7ccccc7N(/C=C(/[C@@H](C[C@@H]31)/C(=C\CO)C2)[C@H]54)[C@@H]69	inactive
OCC1(CO)COC(C(Cl)(Cl)Cl)OC1	inactive
O=C1[O][Bi][O]c2ccccc21	inactive
CCN1CCCC1CNC(=O)c1cc(S(=O)(=O)CC)ccc1OC (stereo not given)	inactive
